# Bioassay records (PubChem BioAssay)
# An excerpt weighted towards active compounds, which were near 3.5% of everything screened.
# Pf apPOL inh: Pf-apPOL DNA polymerase inhibition; Recombinant Pf-apPOL, molecular beacon fluorescence, 1.5 h; inhibition, % at 10 µM; actives 0.25% (n = 210,000)
# mHTT-CaM PPI inh: disrupts binding of mutant huntingtin to calmodulin; P42858; AlphaScreen His-mHTT/GST-CaM binding, luminescence; inhibition, % at 15 µM; actives 3.6% (n = 190,000); AID 1671202;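 note: 0% = both proteins with DMSO and 100% = one protein alone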
# Target sequence (P42858 whole entry, looked up, stated change not applied): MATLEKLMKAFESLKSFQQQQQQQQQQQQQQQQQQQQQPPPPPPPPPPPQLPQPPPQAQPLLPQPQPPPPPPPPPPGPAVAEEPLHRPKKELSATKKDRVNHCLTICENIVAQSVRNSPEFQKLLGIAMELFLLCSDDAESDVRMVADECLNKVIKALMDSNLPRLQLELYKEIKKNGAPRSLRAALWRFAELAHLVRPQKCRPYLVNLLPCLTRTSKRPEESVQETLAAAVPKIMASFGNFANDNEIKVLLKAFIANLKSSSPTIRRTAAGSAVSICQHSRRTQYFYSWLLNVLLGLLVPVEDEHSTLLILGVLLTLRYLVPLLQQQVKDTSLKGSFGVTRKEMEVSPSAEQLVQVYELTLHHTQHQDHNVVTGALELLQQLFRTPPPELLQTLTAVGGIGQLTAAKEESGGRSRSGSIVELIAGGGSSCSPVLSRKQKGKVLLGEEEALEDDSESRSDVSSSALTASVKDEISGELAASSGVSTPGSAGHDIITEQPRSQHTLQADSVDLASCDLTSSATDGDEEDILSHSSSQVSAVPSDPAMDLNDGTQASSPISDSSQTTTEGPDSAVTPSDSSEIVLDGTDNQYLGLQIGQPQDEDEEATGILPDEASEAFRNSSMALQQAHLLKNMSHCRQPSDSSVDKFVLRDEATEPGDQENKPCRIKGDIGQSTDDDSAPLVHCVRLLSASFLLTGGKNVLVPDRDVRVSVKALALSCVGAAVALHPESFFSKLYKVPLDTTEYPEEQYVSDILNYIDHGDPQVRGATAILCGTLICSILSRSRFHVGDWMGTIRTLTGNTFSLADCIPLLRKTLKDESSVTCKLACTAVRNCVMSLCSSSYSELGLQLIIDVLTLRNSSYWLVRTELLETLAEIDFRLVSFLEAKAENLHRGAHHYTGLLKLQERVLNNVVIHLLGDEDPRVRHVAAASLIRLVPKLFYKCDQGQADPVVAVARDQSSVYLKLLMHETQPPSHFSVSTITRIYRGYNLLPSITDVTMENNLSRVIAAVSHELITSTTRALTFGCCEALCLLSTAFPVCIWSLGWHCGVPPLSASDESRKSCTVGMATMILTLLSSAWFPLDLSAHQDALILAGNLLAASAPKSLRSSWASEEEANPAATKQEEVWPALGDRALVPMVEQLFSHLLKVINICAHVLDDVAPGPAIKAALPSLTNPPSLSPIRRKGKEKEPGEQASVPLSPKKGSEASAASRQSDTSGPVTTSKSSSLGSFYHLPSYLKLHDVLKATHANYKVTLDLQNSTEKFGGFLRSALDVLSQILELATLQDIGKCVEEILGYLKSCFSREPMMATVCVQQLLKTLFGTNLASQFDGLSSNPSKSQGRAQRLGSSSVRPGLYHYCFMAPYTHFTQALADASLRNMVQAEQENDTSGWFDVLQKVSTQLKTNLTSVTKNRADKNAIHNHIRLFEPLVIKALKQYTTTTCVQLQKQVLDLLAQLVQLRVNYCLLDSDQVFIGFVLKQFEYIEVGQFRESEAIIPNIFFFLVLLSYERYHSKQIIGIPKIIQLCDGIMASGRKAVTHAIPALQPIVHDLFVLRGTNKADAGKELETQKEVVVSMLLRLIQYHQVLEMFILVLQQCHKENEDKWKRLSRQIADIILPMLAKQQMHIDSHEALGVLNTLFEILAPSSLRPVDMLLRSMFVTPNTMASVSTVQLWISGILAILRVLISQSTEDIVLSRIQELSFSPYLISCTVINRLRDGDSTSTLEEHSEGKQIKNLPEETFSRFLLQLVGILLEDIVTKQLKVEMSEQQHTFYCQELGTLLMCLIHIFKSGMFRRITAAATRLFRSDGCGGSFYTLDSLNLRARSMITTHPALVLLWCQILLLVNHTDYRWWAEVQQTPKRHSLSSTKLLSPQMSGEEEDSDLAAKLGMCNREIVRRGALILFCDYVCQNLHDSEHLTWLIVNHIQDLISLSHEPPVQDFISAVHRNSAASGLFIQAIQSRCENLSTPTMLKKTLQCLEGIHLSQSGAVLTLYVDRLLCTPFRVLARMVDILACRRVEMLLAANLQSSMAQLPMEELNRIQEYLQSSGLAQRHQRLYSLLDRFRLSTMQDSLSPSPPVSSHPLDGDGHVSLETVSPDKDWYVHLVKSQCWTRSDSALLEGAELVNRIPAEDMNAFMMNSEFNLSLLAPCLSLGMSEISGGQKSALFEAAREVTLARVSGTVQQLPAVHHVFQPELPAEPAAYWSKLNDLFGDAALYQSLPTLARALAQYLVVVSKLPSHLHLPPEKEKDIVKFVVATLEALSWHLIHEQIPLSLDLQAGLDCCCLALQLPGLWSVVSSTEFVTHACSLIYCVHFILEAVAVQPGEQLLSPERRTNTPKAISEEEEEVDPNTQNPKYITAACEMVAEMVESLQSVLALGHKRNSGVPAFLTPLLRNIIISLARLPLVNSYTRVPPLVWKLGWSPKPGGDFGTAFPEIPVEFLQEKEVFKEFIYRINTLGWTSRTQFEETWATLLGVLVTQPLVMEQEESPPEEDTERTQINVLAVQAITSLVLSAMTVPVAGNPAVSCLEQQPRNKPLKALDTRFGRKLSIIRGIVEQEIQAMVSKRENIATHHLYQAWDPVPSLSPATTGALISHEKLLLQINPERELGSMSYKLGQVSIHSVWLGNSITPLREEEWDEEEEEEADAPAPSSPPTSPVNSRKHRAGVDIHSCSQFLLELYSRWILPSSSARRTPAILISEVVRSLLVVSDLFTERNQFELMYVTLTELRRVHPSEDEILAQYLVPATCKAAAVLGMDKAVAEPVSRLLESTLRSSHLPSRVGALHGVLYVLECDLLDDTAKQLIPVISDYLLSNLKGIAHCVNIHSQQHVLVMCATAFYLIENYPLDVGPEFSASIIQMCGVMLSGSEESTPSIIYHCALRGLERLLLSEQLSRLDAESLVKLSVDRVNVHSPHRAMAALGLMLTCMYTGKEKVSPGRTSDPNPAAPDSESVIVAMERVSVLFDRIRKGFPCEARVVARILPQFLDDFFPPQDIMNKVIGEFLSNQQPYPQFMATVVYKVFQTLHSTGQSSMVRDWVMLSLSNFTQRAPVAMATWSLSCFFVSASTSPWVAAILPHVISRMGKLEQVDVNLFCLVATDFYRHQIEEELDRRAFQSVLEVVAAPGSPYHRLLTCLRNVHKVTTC
# Active calls of the source: *; . = not tested or not shown. Cut-off read from the data, not from the text of the source: active = inhibition above about 50%; inactive = the rest.
SMILES,Pf apPOL inh,mHTT-CaM PPI inh
COc1cccc(NC(=O)C2CCN(c3nc4ccc(-c5cncnc5)nc4s3)CC2)c1,0,11
O=C(c1n[nH]c2ccccc12)N1CCCn2nc(-c3ccncc3)cc2C1,-7,23
Cc1cc2c3c(c(Br)cc(S(=O)(=O)O)c3n1)C(=O)c1ccccc1-2,2,99*
O=C(C1CC1)N1CCCC1c1nc2cc(-c3ccc(F)cc3F)ccc2o1 (stereo not drawn),-5,48
COc1ccc(NCc2ccc(Cl)cc2Cl)cc1OC,-4,45
COc1ccc(NC(=O)/C(C#N)=C/c2cc(C)n(-c3ccc(F)cc3)c2C)cc1,0,1
CCOc1ccccc1N1CCN(Cc2ccc([N+](=O)[O-])s2)CC1,-2,17
O=C1c2cccnc2C(=O)N1c1cccc(C(F)(F)F)c1,-5,13
CCCn1ncc(N2CCC(C(=O)NCCN3CCCCC3)CC2)cc1=O,-4,8
Brc1cccc(C2CC(c3cccc(Br)c3)n3nnnc3N2)c1 (stereo not drawn),-11,13
O=S(=O)(NC1CCCCC1)c1ccc2[nH]c3c(c2c1)CCCC3,-5,87*
CCC(=O)N1CCc2sc(C(=O)N3CCN(CC)CC3)cc2C1,6,-2
Oc1cccc(CN2CCN(C/C=C/c3ccccc3)CC2)c1,-5,2
CC(O)(CNC(=O)C(=O)NCCC1=CCCCC1)c1ccc2c(c1)OCO2 (stereo not drawn),-1,-2
COc1ccc(C=C2Oc3c(ccc4c3CN(Cc3ccncc3)CO4)C2=O)c(OC)c1,-26,49
O=C(c1cccc(Cl)c1)N1CCN(c2ccccc2)CC1,-6,0
CCOc1cc(C2C3=C(CCCC3=O)NC3=C2C(=O)CCC3)ccc1OCc1cccc(F)c1,-30,75*
Cc1c(Cc2ccccc2)sc(NC(=O)Nc2ccccc2)c1C(N)=O,-6,17
O=C(c1c[nH]c2ccccc12)N1CCC2(CC1)NC(=O)N(Cc1cccc(Cl)c1)C2=O,-1,100*
CCNc1nc(NCC)nc(SCCOc2ccc(Br)cc2)n1,2,-64
CCCOc1ccc(C(=O)Nc2ccc(N3CCCC3)cc2)cc1,-6,3
COc1cc(/C=C/c2nc3ccccc3c(=O)n2-c2ccccc2[N+](=O)[O-])ccc1O,5,50*
CN(C)c1ccc(-c2nc3n(n2)C(c2ccccc2)C2=C(CCCC2=O)N3)cc1 (stereo not drawn),-6,5
O=C(Cn1nnc(N2CCCC2)n1)c1ccc(Cl)cc1,5,.
COCCNC(=O)c1ccc(C(C)C)cc1,67*,0
SMILES,Pf apPOL inh,mHTT-CaM PPI inh
Cc1sc2ncnc(Nc3ccc(F)cc3)c2c1C,0,-6
Cc1ccccc1NCC(=O)Nc1c(C)cccc1C,-5,19
O=C(c1ccsc1)N1CCCC(c2n[nH]c(=O)n2-c2ccccc2)C1 (stereo not drawn),-11,1
COc1ccc([C@H]2[C@@H]3C=CCC[C@@]3(C)C(=O)N2Cc2ccccc2)cc1Cl,-3,52*
Cc1ccc(NC2=CC(=NS(=O)(=O)c3cccs3)c3ccccc3C2=O)c(C)c1,3,90*
Cc1ccc(C)c(C2=NN(C(=O)CN3CCOCC3)C(c3ccccc3C)C2)c1 (stereo not drawn),-4,85*
C=CCOc1ccccc1CNc1ccc(C)cc1,0,54*
O=C(NCCNc1ncc(C(F)(F)F)cc1Cl)C1=Cc2cc(Cl)ccc2OC1,-2,.
CCC(=O)Nc1ccc(C(=O)NCCNC(=O)Nc2cc(F)ccc2F)cc1,-2,-10
N#Cc1nc(COc2ccccc2Cl)oc1NCCCn1ccnc1,3,100*
Cc1cc(Br)ccc1NC(=O)CS(=O)(=O)c1cccc2nsnc12,1,8
COc1ccc(C2Nc3ccccc3C(=O)N2Cc2ccco2)cc1COc1ccc(Cl)cc1 (stereo not drawn),8,55*
C(=Nc1c2ccccc2nc2ccccc12)c1ccco1,.,56*
c1cc(-c2n[nH]c(C3CCCN(Cc4ccc5cc[nH]c5c4)C3)n2)ccn1 (stereo not drawn),3,53*
CC(=O)c1ccc(-c2cccc([C@H]3[C@@H]4C=CCC[C@@]4(C)C(=O)N3Cc3ccccc3)c2)cc1,-2,85*
COc1ccc(C=CC(=O)C=Cc2ccc(OC)cc2OC)c(OC)c1,-10,.
Cc1ccc2[nH]cc(CCN3CC(C(=O)Nc4cccc(Cl)c4C)CC3=O)c2c1 (stereo not drawn),-2,56*
O=C(CN1CCC2(CC1)N=C(c1ccc(F)cc1)C(=O)N2)Nc1ccccc1C(F)(F)F,-4,-10
COc1ccc(-c2nn(-c3ccccc3)cc2C2SCC(=O)N2Cc2ccccc2)cc1 (stereo not drawn),-5,87*
Cc1ccc(OCC(O)CN2CCN(c3ccccc3)CC2)c(C)c1 (stereo not drawn),2,14
CCOc1ccccc1/C=C1\C(=O)Nc2ccc(F)cc21,-7,96*
O=C(Cc1ccccc1)Nc1cc(-c2nc3ncccc3o2)ccc1Cl,-6,0
C=C1CCN([C@@H](CC(C)C)C(=O)Nc2nc3ccc(Cl)cc3s2)S(=O)(=O)c2ccccc21,-4,94*
NC(=O)NN=Cc1ccc2c(c1)OCO2,-4,.
O=C(Nc1cccc(-c2ccc(N3CCCC3)nn2)c1)c1cc(-c2cccs2)[nH]n1,1,99*
SMILES,Pf apPOL inh,mHTT-CaM PPI inh
COc1cccc(/C=C2\C(=O)NN(c3ccc(Br)cc3)C2=O)c1,1,7
O=C(NCc1cccnc1)C1CCN(c2cnn(Cc3ccccc3)c(=O)c2)CC1,-2,-6
COc1ccc(/C=C2\C(=O)Nc3ccc(Br)cc32)c(OC)c1OC,4,100*
Cc1ccc(N(CC(=O)Nc2ccc(C(N)=O)cc2)S(=O)(=O)c2ccc(F)cc2)cc1,-3,13
CC(C)CNC(=O)C1CC(=O)N(CCc2c[nH]c3ccc(Cl)cc23)C1 (stereo not drawn),-1,14
Cc1ccc(-c2c([C@H]3[C@@H]4C=CCC[C@@]4(C)C(=O)N3Cc3ccccc3)ccc3ccccc23)cc1,0,34
C[C@H](c1ccccc1)N1C[C@@H](COCc2ccccc2)Oc2cc(N3CC[C@@H](O)C3)ccc2S1(=O)=O,-7,44
O=[N+]([O-])c1ccc(NNc2ccccc2)c([N+](=O)[O-])c1,.,69*
Clc1ccc(C2=CC(c3ccc(Br)cc3)n3ncnc3N2)cc1 (stereo not drawn),2,-1
CC(=O)c1cccc(NS(=O)(=O)c2ccc(F)cc2)c1,-6,4
O=[N+]([O-])c1ccc(C2Nc3cc(Cl)cc(Cl)c3C3C=CCC32)cc1 (stereo not drawn),-5,60*
CCC(=O)N(C)CC(=O)N1N=C(c2cccs2)CC1c1ccccc1 (stereo not drawn),-6,7
CC1=N/C(=C\c2ccc([N+](=O)[O-])cc2)C(=O)N1c1cc(Cl)ccc1Cl,-1,52*
Cn1nc(COCc2cccc(F)c2)c2c1CCN(C(=O)NCc1ccccc1)C2,-5,12
CN(CC12CCCC1N(C)C(=O)CC2)C(=O)NCc1ccccc1 (stereo not drawn),-6,-4
Cc1ccc(C2=NN(C(=O)c3ccccc3Cl)C(O)(C(F)(F)F)C2)cc1 (stereo not drawn),0,-1
CCNC(=O)NC(N)=Nc1nc2ccccc2s1,-8,2
Cc1cc(C)n(-c2ccnc(NCC(C)C)n2)n1,-2,-17
O=C1OC(c2ccccc2[N+](=O)[O-])=N/C1=C/c1ccccc1[N+](=O)[O-],3,0
